According to paper PMC5540273 (PLoS ONE, 2017):

Assays:
Conditions in all cases: concentration: 1 μM, replicates: in singlicate; n = 1
DMPK2 = tested on: T1, DMPK2
T1 construct: gene CDC42BPG

DMPK = tested on: DMPK
DRAK1 = tested on: T2, DRAK1
T2 construct: gene STK17A

DRAK2 = tested on: T3, DRAK2
T3 construct: gene STK17B

DYRK1A = tested on: DYRK1A
DYRK1B = tested on: DYRK1B
DYRK2 = tested on: DYRK2
EGFR = tested on: EGFR
EIF2AK1 = tested on: EIF2AK1
EPHA1 = tested on: EPHA1
EPHA2 = tested on: EPHA2
EPHA3 = tested on: EPHA3
EPHA4 = tested on: EPHA4
EPHA5 = tested on: EPHA5
EPHA6 = tested on: EPHA6
EPHA7 = tested on: EPHA7
EPHA8 = tested on: EPHA8
EPHB1 = tested on: EPHB1
EPHB2 = tested on: EPHB2
EPHB3 = tested on: EPHB3
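Further: KINOMEscan kinase panel screen.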

SMILES | %Inh (DMPK2) [%] | %Inh (DMPK) [%] | %Inh (DRAK1) [%] | %Inh (DRAK2) [%] | %Inh (DYRK1A) [%] | %Inh (DYRK1B) [%] | %Inh (DYRK2) [%] | %Inh (EGFR) [%] | %Inh (EIF2AK1) [%] | %Inh (EPHA1) [%] | %Inh (EPHA2) [%] | %Inh (EPHA3) [%] | %Inh (EPHA4) [%] | %Inh (EPHA5) [%] | %Inh (EPHA6) [%] | %Inh (EPHA7) [%] | %Inh (EPHA8) [%] | %Inh (EPHB1) [%] | %Inh (EPHB2) [%] | %Inh (EPHB3) [%]
Cc1c(Cn2c3ccccc3n3c(=O)cc(N4CCOCC4)nc23)cccc1C(F)(F)F [GSK2306394] | 0 | 0 | 0 | 0 | 7 | 0 | 14 | 48 | 0 | 0 | 0 | 0 | 0 | 0 | 0 | 7 | 13 | 22 | 0 | 0
COc1cccc(CNC(=O)NC2CCN(c3ccnc(Nc4ccc(F)cc4)n3)C2)c1 (centres unmarked) [GSK1379723] | 0 | 0 | 0 | 0 | 39 | 5 | 4 | 21 | 0 | 12 | 2 | 0 | 0 | 0 | 0 | 1 | 15 | 0 | 0 | 5
CNc1nc(-c2ccc3c(N)n[nH]c3c2)cc(N2C[C@@H](C(=O)NC3CCCCC3)OC[C@H]2C)n1 [GSK2375584] | 11 | 0 | 39 | 2 | 7 | 0 | 0 | 24 | 0 | 14 | 0 | 0 | 8 | 0 | 1 | 8 | 13 | 7 | 0 | 11
O=C1NC(=O)C(c2ccc(Cl)cc2)=C1Nc1cccc(Cl)c1 [SB-317651] | 0 | 0 | 4 | 0 | 15 | 52 | 1 | 20 | 4 | 0 | 8 | 0 | 0 | 1 | 0 | 0 | 0 | 0 | 20 | 0
NS(=O)(=O)c1cccc(N/C=C2\C(=O)Nc3ccc(S(=O)(=O)Cc4c(Cl)cccc4Cl)cc32)c1 [GSK398099] | 18 | 0 | 0 | 0 | 29 | 14 | 9 | 24 | 0 | 12 | 0 | 12 | 12 | 0 | 3 | 8 | 31 | 17 | 14 | 6
O=C(Nc1n[nH]c2cc(-c3ccsc3)ccc12)C1CC1 [SB-732932] | 0 | 0 | 17 | 0 | 0 | 12 | 28 | 0 | 0 | 3 | 0 | 13 | 0 | 3 | 6 | 0 | 0 | 0 | 0 | 7
COc1ccc(Nc2nccc(N3CCC(NC(=O)c4cc5ccccc5s4)C3)n2)cc1 (centres unmarked) [GSK1379738] | 7 | 0 | 0 | 0 | 15 | 0 | 0 | 0 | 0 | 17 | 0 | 0 | 8 | 0 | 1 | 7 | 13 | 20 | 12 | 11
CS(=O)(=O)CCNCc1nc(-c2ccc3ncnc(Nc4ccc5c(cnn5Cc5ccccc5)c4)c3c2)cs1.Cl.Cl [GW569716] | 0 | 0 | 35 | 21 | 36 | 0 | 0 | – | 0 | 14 | 0 | 0 | 6 | 8 | 7 | 4 | 11 | 0 | 0 | 13
Cc1ccc(NC(=O)Nc2ccccc2F)cc1-c1ccc(C(=O)Nc2ccncc2)cc1 [GSK1398477] | 16 | 3 | 1 | 0 | 26 | 8 | 17 | 24 | 0 | 0 | 31 | 17 | 40 | 14 | 31 | 19 | 52 | 27 | 12 | 22
